# Compound activity from PubChem.
# The sample as a whole holds a higher share of hits than the screen did.
# KDM5B inhibitor – KDM5B demethylase inhibition; KDM5B demethylase, FDH-coupled NADH fluorescence (FDH is formaldehyde dehydrogenase); Potency, µM (highest dose often 57.7 µM), usual class: inhibitors; hit rate 2.6% among 220,000; Q9UGL1; active = well fitted inhibition curve with a large enough effect; also: nearly all actives have a fitted effect of over 70% in size
#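 Compound dilutions met 200 nM (final) KDM5BΔAP for 10 min at room temperature before substrate addition. The substrate mix held 12.5 µM H3K4me3 with cofactors 25 µM α-ketoglutarate and 50 µM Fe²⁺. NADH signal gain over 30 min defined activity.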
# Numbers stand for hits; – = inactive.
SMILES,KDM5B inhibitor
CN(CCc1ccccn1)C[C@H]1CN2CC[C@H]1C[C@@H]2CNC(=O)c1ccc(C(F)(F)F)cc1,–
Cc1ccc2c(c1)C(SCC(=O)Nc1ccccc1C(=O)O)c1ccccc1O2 (stereo not drawn),–
C1NC2CC3CC1CC(C3)C2,–
CC(C)CCN1CCCC2(CC(c3ccccn3)=NO2)C1 (stereo not drawn),–
COc1cc2c(cc1Oc1cccc(N(C)C)c1)NC(=O)C21CCN(Cc2ccccc2)CC1,–
Cc1ccc(NC(=O)CN2CCN(C(=O)Cc3c[nH]c4ccccc34)CC2)cc1,–
COc1cc2c(cc1Oc1ccccc1)NC(=O)C21CCN(CC2CC2)CC1,–
c1ccc(CCNC2CCCCCCC2)cc1,–
Cc1noc(C)c1COc1ccc(CC(=O)N2CCN(CC(=O)N3CCOCC3)CC2)cc1,–
Cc1cc2ccccc2n1CC(=O)NCC1(CC(=O)O)CCCCC1,–
Cc1ccc(NC(=O)c2cn(C)c3ccccc23)cc1,–
Cc1[nH]c2ccc(C34CC5CC(CC(C5)C3)C4)cc2c1CCN,–
Cc1nc(-c2ccccc2Br)cc([C@H]2CN3CC[C@H]2C[C@@H]3CNS(=O)(=O)c2cccs2)n1,–
O=C(O)COCC(=O)N1C[C@@H]2C[C@H](C1)c1ccc(-c3cccc(C(F)(F)F)c3)c(=O)n1C2,31.6µM
CCC(CC)c1cc([C@H]2CN3CC[C@H]2C[C@@H]3CNC(=O)c2ccc(C)cc2)nc(-c2ccncc2)n1,–
CCc1cnc(N2CCC3(CC2)C(=O)Nc2cc(OC4CCCC4)c(OC)cc23)nc1,35.5µM
Cc1ncc2c(n1)C[C@@H]1CC[C@H]2N1C(=O)CCCc1ccccc1,–
O=C(Nc1ccc2n(c1=O)C[C@H]1C[C@@H]2CN(C(=O)c2ccccc2)C1)NC1CCCCC1,35.5µM
COc1cc2c(cc1OCC1CC1)NC(=O)C21CCN(c2ccnc(C)n2)CC1,–
c1cncc(C2=NOC3(CCN(C4CCCCC4)CC3)C2)c1,–
CCC(CC)c1cc([C@H]2CN3CC[C@H]2C[C@@H]3COC(=O)Nc2ccccc2)nc(-c2ccncc2)n1,–
CCOc1ccc(C(=O)N2CCC3(CC2)NCc2ccccc2-n2ccnc23)cc1,–
CC(=O)c1ccc(NC(=O)NC[C@H]2C[C@@H]3CCN2C[C@@H]3c2cc(-c3ccco3)nc(C)n2)cc1,–
Cc1ccc(C(=O)N2CCC3(CC2)c2nccn2-c2ccccc2CN3CC(C)C)cc1F,–
CC(C)n1nc(C(=O)NCC2(N3CCOCC3)CCCCC2)c2ccccc2c1=O,–
SMILES,KDM5B inhibitor
COc1ccc(C(=O)N2CCC3(CC2)c2nccn2-c2ccccc2CN3C)c(OC)n1,–
COCC1CN(C)CC12CCN(Cc1cccc(OC)n1)CC2 (stereo not drawn),–
O=C(c1ccc(F)cc1)N1C[C@@H]2C[C@H](C1)c1c(-c3cncnc3)ccc(=O)n1C2,–
COc1cc2c(cc1Oc1ccccc1)NC(=O)C21CCN(Cc2cccnc2)CC1,–
Cc1cc(CN2CC3ON=C(C(=O)O)C3C2)cc(C)n1 (stereo not drawn),–
Cc1oc2cc(OC(=O)N(C)C)ccc2c(=O)c1-c1ccccc1,–
Cc1ccc(CNCCc2ccccc2)s1,–
Cc1nc(-c2ccco2)cc([C@H]2CN3CC[C@H]2C[C@@H]3CNC(=O)C2CC2)n1,35.5µM
CCCc1c(C)nc(N2CCN(CC)CC2)[nH]c1=O,–
CN1CCN(C(=O)CCc2ccncc2)CC12CCNCC2,–
Cc1cc2c(c(=O)o1)C1(C(=O)Nc3ccccc31)C(C(=O)OCc1ccccc1)=C(N)O2 (stereo not drawn),–
CCC(CC)c1cc([C@H]2CN3CC[C@H]2C[C@@H]3CNC(=O)Nc2cccc(C#N)c2)nc(-c2ccncc2)n1,–
O=C1NC2(CCN(Cc3cccnc3)C2)OCc2ccccc21 (stereo not drawn),–
O=C(CC1CCCC1)N1[C@H]2CC[C@@H]1c1cnc(-c3ccc(F)cc3)nc1C2,–
COc1cc2c(cc1Oc1ccccc1)NC(=O)C21CCN(C(=O)c2ccccc2)CC1,–
COCC1CN(C2CCC2)CC12CCN(Cc1cccnc1)CC2 (stereo not drawn),28.2µM
Cc1noc(C)c1COc1ccc(CC(=O)N2CCN(CC(=O)N3CCCC3)CC2)cc1,–
Cc1nc(-c2ccc(C(F)(F)F)cc2)cc([C@H]2CN3CC[C@H]2C[C@@H]3CNC(=O)C2CC2)n1,–
CC(C)N(C(=O)CN1CC=C(c2c[nH]c3ccccc23)CC1)C(C)C,–
CC(C)CN1Cc2ccccc2-n2ccnc2C12CCN(C(=O)c1cccc(F)c1)CC2,–
CN1Cc2ccccc2-n2ccnc2C12CCN(C(=O)c1ccc(C(F)(F)F)cc1)CC2,–
O=C(c1ccccc1)N1C[C@@H]2C[C@H](C1)c1ccc(-c3cccc(C(F)(F)F)c3)c(=O)n1C2,25.1µM
CC(Cc1ccco1)NCc1cc2ccccc2o1 (stereo not drawn),–
O=C1CSC(c2ccc(Cl)cc2)c2cn[nH]c2N1 (stereo not drawn),–
CCN1CCCCC12Cc1ccccc1CN(C(=O)Cc1ccc(O)cc1)C2 (stereo not drawn),–
SMILES,KDM5B inhibitor
COc1cc2c(cc1Oc1ccccc1)NC(=O)C21CCN(c2ncc(F)cn2)CC1,31.6µM
COCC(=O)NC[C@H]1C[C@@H]2CCN1C[C@@H]2c1cc(-c2ccccc2OC)nc(C)n1,35.5µM
Cc1ncc2c(n1)C[C@@H]1CC[C@H]2N1C(=O)c1nn(C)c2ccccc12,–
CCCn1c(C)c(C(=O)OCc2ccccc2)c2cc(O)ccc21,–
CC(=O)N1CCC2(CC1)CC(c1cccnc1)=NO2,17.8µM
N#Cc1cccc(-c2ccc3n(c2=O)C[C@H]2C[C@@H]3CN(C(=O)CSCC(=O)O)C2)c1,35.5µM
COc1cc2c(cc1OC1CCCC1)NC(=O)C21CCN(Cc2nccn2C)CC1,–
COc1ccc(-c2cc([C@H]3CN4CC[C@H]3C[C@@H]4CNC(=O)NC(C)C)nc(C)n2)cc1OC,31.6µM
COc1cc2c(cc1CCc1ccccc1)N(C(=O)c1ccc3[nH]ccc3c1)CC21CCN(C(C)=O)CC1,–
CC(=O)Nc1ccc(S(=O)(=O)NC[C@H]2C[C@@H]3CCN2C[C@@H]3c2cc(-c3ccco3)nc(C)n2)cc1,31.6µM
Clc1ccc(-c2ccc(CNC3CN4CCC3CC4)o2)c(Cl)c1 (stereo not drawn),–
O=C(Cc1c[nH]c2ccccc12)N1CCN(CC(=O)N2CCCCCC2)CC1,–
COc1ccc(-c2cc([C@H]3CN4CC[C@H]3C[C@@H]4CNS(=O)(=O)c3ccc(Cl)cc3)n(C)n2)cc1OC,–
Cc1[nH]c2ccccc2c1C(=O)C(C)NC(C)c1ccc(F)c(F)c1 (stereo not drawn),–
Cc1ccc(NC(=O)CN2C(=O)CN=C(c3ccc(F)cc3)c3c2sc(C)c3C)cc1,–
N#CCC1CN2CCC1C(c1ccccc1)C2 (stereo not drawn),–
O=C(Cc1c[nH]c2ccccc12)N1CCN(CC(=O)N2CCCC2)CC1,–
O=S(=O)(c1ccccc1)N1[C@H]2CC[C@@H]1c1cncnc1C2,–
COc1cc2c(cc1OC1CCCC1)NC(=O)C21CCN(c2ncc(C(C)C)cn2)CC1,35.5µM
c1ccc(CCNCC2CCCO2)cc1 (stereo not drawn),–
O=C(Nc1ccc(=O)n2c1[C@@H]1C[C@@H](CN(S(=O)(=O)c3ccccc3)C1)C2)c1ccco1,–
COc1ncccc1-c1cnc2[nH]cc(CC(=O)N3CCN(C)CC3)c2c1,35.5µM
O=C(Cc1c[nH]c2ncc(-c3cccnc3)cc12)N1CCN(Cc2ccccc2)CC1,–
